# This is part of a sample that, as a whole, favours compounds with a hit. Of some 83,000 tested, about 20% had one in any assay.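 Growth was measured after 48 h exposure to one concentration of compound in 96-well plates. Values under 10 count as active.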 Activity calls are given as the source filed them.
# System: SK-MEL-5 melanoma
# Experiment: NCI-60 one-dose screen, 48 h (100 = growth as untreated, 0 = no growth, -100 = all killed)
# Settings: 10 µM unless noted
row,SMILES,growth
1,CCOC(=O)c1c(Nc2ccccc2)nn2c(N)c(C#N)c(-c3ccccc3)nc12,86.8% (inactive)
2,COC(=O)c1ccc(NC(=S)N2CCc3ccc([N+](=O)[O-])cc3C2)cc1O,100% (inactive)
3,CCCC(=O)NC(c1cccc(N(C)C)c1)c1cc(C)c2cccnc2c1O (stereo not drawn),62.7% (inactive)
4,COc1cc(/C=C/C(=O)c2cc(OC)c(OC)c(OC)c2)ccc1Oc1nc(NCCO)nc(N2CCOCC2)n1,3.03% (active)
5,CS(=O)(=O)c1ccc(-n2cc(/C=C/C(=O)c3ccc(NC(=O)CO[N+](=O)[O-])cc3)c(-c3ccc(Cl)cc3)n2)cc1,98.4% (inactive)
6,Cc1cc2nc3c4cc(Cl)ccc4n(CC(=O)NCCN(C)C)c3nc2cc1C,89.8% (inactive)
7,Cc1cc2nc3c4cc(Cl)ccc4n(CC(=S)NCCN(C)C)c3nc2cc1C,-10.3% (active)
8,NS(=O)(=O)c1ccc(Nc2nc(SCC(=O)c3ccc(Cl)cc3)nc3ccccc23)cc1,95.3% (inactive)
9,Clc1ccc2oc3c(NCCCN4CCOCC4)c4ccccc4nc3c2c1,44.2% (inactive)
10,Cc1ccc(/C=C/c2nn3c(-c4ccco4)nnc3s2)cc1C,103% (inactive)
11,N=C1CC(=O)NN1C(=O)CSc1nc2sc3c(c2c(=O)n1-c1ccc(Cl)cc1)CCCC3,103% (inactive)
12,O=C(NNc1nc2cc(F)ccc2n2c(CN3CC4(COC4)C3)ccc12)c1cnccn1,-20.3% (active)
13,COc1cc2nc(-c3ccc(C)cc3)cc(OCCCNCC3CCCO3)c2cc1OC (stereo not drawn),77.7% (inactive)
14,CS(=O)(=O)c1ccc(-c2nc3ccccn3c2C=Nc2ccc(Cl)cc2)cc1,68.6% (inactive)
15,C#Cc1nc(C2=C(C)C(=O)/C(=N/OC(C)=O)C2)cs1,97.3% (inactive)
16,CSCCC(C(=O)O)N1C(=O)/C(=C/c2ccc(O)c(O)c2)SC1=S (stereo not drawn),99.9% (inactive)
17,CC(=NNc1ncnc2ccccc12)c1ccc(S(C)(=O)=O)cc1,101% (inactive)
18,Nc1c(C(=O)c2ccc(Br)cc2)oc2nc(-c3cnccn3)cc(-c3cccs3)c12,98% (inactive)
19,COc1cc(-c2nc3ccc(-c4nnc(SCC(=O)Nc5ccc(C(C)=O)cc5)o4)cc3[nH]2)cc(OC)c1OC,102% (inactive)
20,N#Cc1nc(-c2ccccc2)oc1S(N)(=O)=O,76.2% (inactive)

row,SMILES,growth
1,O=C(CN1C(=O)/C(=C/c2ccccc2)SC1=S)N1CCOCC1,97% (inactive)
2,Nc1ncc(-c2ccc3ncnc(N4CCc5cc(F)c(Cl)cc54)c3c2)cc1CO,-72.4% (active)
3,Cc1ccc(C(=O)Nc2cccc(C(F)(F)F)c2)cc1Nc1nc(-c2cnccn2)nc2c1cnn2C,57.6% (inactive)
4,Clc1ccc2c(NCCCn3ccnc3)c3oc4ccc(Cl)cc4c3nc2c1,86.8% (inactive)
5,CN(C)CCCNc1c2ccc(Cl)cc2nc2c1oc1ccc(Cl)cc12,77.1% (inactive)
6,O=C(N/N=C/c1ccc[nH]1)c1[nH]c2ccc(Br)cc2c1-c1ccccc1,-34.3% (active)
7,C#Cc1nc(C2=C(C)/C(=N/OCc3ccccc3)CC2)cs1,85.7% (inactive)
8,N#Cc1ccc(C(=O)CSc2nc(Nc3ccc(S(N)(=O)=O)cc3)c3ccccc3n2)cc1,102% (inactive)
9,C=CCn1c(SCC(=O)c2ccccc2)nnc1-c1c[nH]c2ccccc12,96.6% (inactive)
10,Cc1cc(=O)oc2cc(OCCCOc3ccc(/C=C/C(=O)Nc4ccc(Cl)cc4)cc3)ccc12,55.9% (inactive)
11,O=C(c1ccc(Cl)cc1)C1[C@H](c2ccc(Cl)cc2)[C@@H](c2ccccc2)NC12C(=O)Nc1ccc(Br)cc12 (stereo partly drawn),54.8% (inactive)
12,C[C@@H](Nc1c(C#N)cnc2ccc(-c3cnc(N)nc3)cc12)c1ccccc1,-74.2% (active)
13,CCN1C(=S)N(CC)C2C1NN=C1SC(c3ccccc3)=CC(=O)N12 (stereo not drawn),99.7% (inactive)
14,CC(C)(O)c1cncc(-c2ccc3ncnc(N4CCc5cc(F)c(Cl)cc54)c3c2)c1,13.4% (inactive)
15,CC(C)(C)Nc1nc2c(OCCc3ccccc3)cccn2c1-c1ccccc1Cl,-92.5% (active)
16,COc1ccc(/C=N/NC(=O)c2[nH]c3ccc(Br)cc3c2-c2ccccc2)s1,-24.4% (active)
17,OC1CCN(CCCOc2c3ccccc3nc3c2oc2ccc(Cl)cc23)CC1,26.6% (inactive)
18,Cc1sc2c(c1C)c(=O)nc1c(-c3nc(-c4ccc(F)cc4)no3)n[nH]n12,107% (inactive)
19,CC(C)(C)Nc1nc2c(OCCc3ccccc3)cccn2c1-c1cccc(F)c1,-82.4% (active)

# System: UACC-62 melanoma
# Experiment: as above
# Settings: 10 µM unless noted
row,SMILES,growth
1,CCOC(=O)c1c(Nc2ccccc2)nn2c(N)c(C#N)c(-c3ccccc3)nc12,83.4% (inactive)
2,COC(=O)c1ccc(NC(=S)N2CCc3ccc([N+](=O)[O-])cc3C2)cc1O,99.2% (inactive)
3,CCCC(=O)NC(c1cccc(N(C)C)c1)c1cc(C)c2cccnc2c1O (stereo not drawn),46.1% (inactive)
4,COc1cc(/C=C/C(=O)c2cc(OC)c(OC)c(OC)c2)ccc1Oc1nc(NCCO)nc(N2CCOCC2)n1,-4.12% (active)
5,CS(=O)(=O)c1ccc(-n2cc(/C=C/C(=O)c3ccc(NC(=O)CO[N+](=O)[O-])cc3)c(-c3ccc(Cl)cc3)n2)cc1,83.3% (inactive)
6,Cc1cc2nc3c4cc(Cl)ccc4n(CC(=O)NCCN(C)C)c3nc2cc1C,79.4% (inactive)
7,Cc1cc2nc3c4cc(Cl)ccc4n(CC(=S)NCCN(C)C)c3nc2cc1C,-67.1% (active)
8,NS(=O)(=O)c1ccc(Nc2nc(SCC(=O)c3ccc(Cl)cc3)nc3ccccc23)cc1,79.4% (inactive)
9,Clc1ccc2oc3c(NCCCN4CCOCC4)c4ccccc4nc3c2c1,40% (inactive)
10,Cc1ccc(/C=C/c2nn3c(-c4ccco4)nnc3s2)cc1C,94.8% (inactive)
11,N=C1CC(=O)NN1C(=O)CSc1nc2sc3c(c2c(=O)n1-c1ccc(Cl)cc1)CCCC3,93.9% (inactive)
12,O=C(NNc1nc2cc(F)ccc2n2c(CN3CC4(COC4)C3)ccc12)c1cnccn1,5.57% (active)
13,COc1cc2nc(-c3ccc(C)cc3)cc(OCCCNCC3CCCO3)c2cc1OC (stereo not drawn),96.6% (inactive)
14,CS(=O)(=O)c1ccc(-c2nc3ccccn3c2C=Nc2ccc(Cl)cc2)cc1,24.5% (inactive)
15,C#Cc1nc(C2=C(C)C(=O)/C(=N/OC(C)=O)C2)cs1,80.3% (inactive)
16,CSCCC(C(=O)O)N1C(=O)/C(=C/c2ccc(O)c(O)c2)SC1=S (stereo not drawn),93.7% (inactive)
17,CC(=NNc1ncnc2ccccc12)c1ccc(S(C)(=O)=O)cc1,96.1% (inactive)
18,Nc1c(C(=O)c2ccc(Br)cc2)oc2nc(-c3cnccn3)cc(-c3cccs3)c12,93.7% (inactive)
19,COc1cc(-c2nc3ccc(-c4nnc(SCC(=O)Nc5ccc(C(C)=O)cc5)o4)cc3[nH]2)cc(OC)c1OC,93.2% (inactive)
20,N#Cc1nc(-c2ccccc2)oc1S(N)(=O)=O,66.6% (inactive)

row,SMILES,growth
1,O=C(CN1C(=O)/C(=C/c2ccccc2)SC1=S)N1CCOCC1,93.4% (inactive)
2,Nc1ncc(-c2ccc3ncnc(N4CCc5cc(F)c(Cl)cc54)c3c2)cc1CO,-60.5% (active)
3,Cc1ccc(C(=O)Nc2cccc(C(F)(F)F)c2)cc1Nc1nc(-c2cnccn2)nc2c1cnn2C,17.9% (inactive)
4,Clc1ccc2c(NCCCn3ccnc3)c3oc4ccc(Cl)cc4c3nc2c1,94.6% (inactive)
5,CN(C)CCCNc1c2ccc(Cl)cc2nc2c1oc1ccc(Cl)cc12,12.6% (inactive)
6,O=C(N/N=C/c1ccc[nH]1)c1[nH]c2ccc(Br)cc2c1-c1ccccc1,13.4% (inactive)
7,C#Cc1nc(C2=C(C)/C(=N/OCc3ccccc3)CC2)cs1,62.5% (inactive)
8,N#Cc1ccc(C(=O)CSc2nc(Nc3ccc(S(N)(=O)=O)cc3)c3ccccc3n2)cc1,99.4% (inactive)
9,C=CCn1c(SCC(=O)c2ccccc2)nnc1-c1c[nH]c2ccccc12,81.5% (inactive)
10,Cc1cc(=O)oc2cc(OCCCOc3ccc(/C=C/C(=O)Nc4ccc(Cl)cc4)cc3)ccc12,75.7% (inactive)
11,O=C(c1ccc(Cl)cc1)C1[C@H](c2ccc(Cl)cc2)[C@@H](c2ccccc2)NC12C(=O)Nc1ccc(Br)cc12 (stereo partly drawn),37.4% (inactive)
12,C[C@@H](Nc1c(C#N)cnc2ccc(-c3cnc(N)nc3)cc12)c1ccccc1,-9.74% (active)
13,CCN1C(=S)N(CC)C2C1NN=C1SC(c3ccccc3)=CC(=O)N12 (stereo not drawn),92.6% (inactive)
14,CC(C)(O)c1cncc(-c2ccc3ncnc(N4CCc5cc(F)c(Cl)cc54)c3c2)c1,5.48% (active)
15,CC(C)(C)Nc1nc2c(OCCc3ccccc3)cccn2c1-c1ccccc1Cl,-42.1% (active)
16,COc1ccc(/C=N/NC(=O)c2[nH]c3ccc(Br)cc3c2-c2ccccc2)s1,42.4% (inactive)
17,OC1CCN(CCCOc2c3ccccc3nc3c2oc2ccc(Cl)cc23)CC1,-19.5% (active)
18,Cc1sc2c(c1C)c(=O)nc1c(-c3nc(-c4ccc(F)cc4)no3)n[nH]n12,97.8% (inactive)
19,CC(C)(C)Nc1nc2c(OCCc3ccccc3)cccn2c1-c1cccc(F)c1,-7.68% (active)

# Source: PubChem BioAssay (NCI)
